Drawing on PubChem BioAssay AID504725 (Broad Institute, 2011), this text covers outcome for 38 compounds.

Measured potencies and affinities stand elsewhere. Active and inactive are the calls of the source. No rule for the calls is given here.

The experiment addresses KSHV LANA C-terminal domain (residues 932-1162) binding to LBS DNA (UniProt O40947). Put plainly: inhibitors of C-LANA binding to LBS DNA, dose response, biochemical, fluorescence polarization, cherry-picked samples (AID 504725). The note with it: MBP-C-LANA / FAM-LBS DNA fluorescence polarization, percent change from plate compound-well median; series mostly up to 35 µM. On the technique in general: Polarisation of emitted light reports the rotation of a fluorescent probe.
Regarding `COc1[nH]c(/N=C/c2ccccc2)c(C#N)c1C#N`, the result was inactive. Turning to `O=C(CC1CCCC1)N1CCN(S(=O)(=O)c2ccccc2)CC1`, the compound was classed as inactive. To `CCOC(=O)CCCn1c(C)nc(=O)c(-c2ccccc2)c1C` belongs “inactive”; to `COc1c2c(nc3occc13)C(CCC(C)(C)O)(OC)C(O)CC2` (stereo not drawn), “inactive”; to `CCOC(=O)c1cnc(SC)nc1Sc1ccc(Cl)cc1Cl`, “inactive”.

Take `C=CCNC(=S)N1CCN(S(=O)(=O)c2ccc(C)cc2)CC1`: the compound was called inactive. As for `C/C(=N\NC(=O)CCc1c(C)n[nH]c1C)c1ccc([N+](=O)[O-])cc1`, the entry is “inactive”. Consider `CCOC(=O)c1c(C)nc2cc(C)ccn12`, for which the call was inactive. To `CCOc1ccc(C(C)NC(=O)c2ccccc2OCc2c(C)noc2C)cc1OCC` (stereo not drawn) belongs “inactive”; to `CC1CCCN(C(=O)C(=O)c2cn(CC(=O)N3CCCCCC3)c3ccccc23)C1` (stereo not drawn), “inactive”; to `CC(=O)O[C@@H]1[C@@H](OC(C)=O)[C@H](n2ccc3cc([N+](=O)[O-])ccc32)OC[C@@H]1OC(C)=O`, “inactive”. In the case of `CSc1ncccc1C(=O)OCCCC(=O)c1ccc(F)cc1`, the compound was called inactive. To `CCOc1ccccc1N1CCN(C(=O)c2ccc3nc(N)sc3c2)CC1` belongs “inactive”. To `CSc1n[nH]c(=O)n1-c1cccc(Cl)c1` belongs “inactive”; to `Cn1c(Cl)c(C(=O)Nc2ccc(Cl)cc2)c2ccccc21`, “inactive”. To `O=C(CCNc1ccc(Cc2ccncc2)cc1)c1cccc([N+](=O)[O-])c1` belongs “inactive”. Consider `COc1ccc(C2(CNC(=O)CCC(=O)O)CCCC2)cc1OC`, for which the compound was classed as inactive. Regarding `COc1ccc(C(=O)N/N=C/c2ccc(OC)c(COc3ccccc3)c2)cc1`, the outcome was inactive. To `CCCc1cc(C(=O)Nc2ccc(C(=O)c3ccc(C)cc3)cc2)n(C)n1` belongs “inactive”; to `Nc1nc(SCC(=O)N2CCCCC2)[nH]c(=O)c1NC(=O)c1cccs1`, “inactive”.

With `O=C(O)C1(c2ccccc2)CCN(S(=O)(=O)c2ccc(Cl)s2)CC1`, the outcome was inactive. As for `CCN(C(=O)COC(=O)c1nc2nc(C)cc(C)n2n1)C1CCCCC1`, the entry is “inactive”; as for `O=c1oc2ccccc2nc1/C=C(\O)c1ccc(Br)cc1`, “inactive”. `C=CCOC(=O)C1=C[C@H](c2csc3ccccc23)C[C@H](OCc2ccc(CO)cc2)O1`: the outcome was inactive. As for `CCc1nnc(NC(=O)c2cccc(S(=O)(=O)N(C)c3ccccc3)c2)s1`, the entry is “inactive”; as for `O=C(NCc1cccnc1)C(=O)C1C(=O)Nc2ccccc21` (stereo not drawn), “inactive”; as for `Cc1ccc(C(=O)CCC(=O)Nc2ncccc2C)cc1`, “inactive”. To `CCN(Cc1ccccc1)S(=O)(=O)c1cc2[nH]c(=O)c(=O)[nH]c2cc1C` belongs “inactive”. As for `COC(=O)Cn1c(=NC(=O)c2sc3ccccc3c2Cl)sc2cc(S(N)(=O)=O)ccc21`, the entry is “inactive”; as for `O=C(NC1(O)C(=O)c2ccccc2C1=O)c1c(Cl)cccc1Cl`, “inactive”; as for `S=c1[nH]nc([C@@H]2C[C@H]2c2ccccc2)n1-c1ccccc1Cl`, “inactive”.

As to `COc1ccc(Br)cc1CNC(=O)CCCc1cn(C)c2ccccc12`, the compound was classed as inactive.

Regarding `COC(=O)c1sc(C(F)(F)F)c(-c2ccccc2)c1S(=O)(=O)N1CCOCC1`, the outcome was inactive. To `Cn1c(=O)c2c(nc(N/N=C/c3ccc(OC(=O)c4ccco4)cc3)n2Cc2ccc(F)cc2)n(C)c1=O` belongs “inactive”; to `O=C(O)C(c1ccccc1)N1C(=O)/C(=C\c2ccc(-c3cccc(Cl)c3)o2)SC1=S` (stereo not drawn), “inactive”. As for `CC(OC(=O)CCN1C(=O)C2CC=CCC2C1=O)C(=O)Nc1ccc(F)cc1` (stereo not drawn), the entry is “inactive”. To `COCCN(C(=O)CN1CCCc2ccccc21)c1c(N)n(Cc2ccccc2)c(=O)[nH]c1=O` belongs “inactive”; to `NC(=S)COc1ccccc1`, “inactive”.
